Compound activity from PubChem BioAssay.
S2 tox = Viability Counterscreen for Primary qHTS for Inhibitors of ATXN expression | S2 cells (HEK-293 line with an ATXN2-luciferase reporter) viability, CellTiter-Fluor protease fluorescence, 24 h | Potency, µM (highest dose often 56.7 µM), actives largely listed as cytotoxic | hit rate 0.49% among 400,000 | AID 651635, 2014; also: nearly all actives have a fitted effect of over 40% in size
ATXN2 expr inh = Primary qHTS for Inhibitors of ATXN expression; HEK-293 ATXN2-luciferase reporter, luminescence, 24 h; Potency, µM (series often up to 57 µM), most hits filed as inhibitors; hit rate 0.72% among 360,000; also: nearly all actives have a fitted effect of over 55% in size
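qHTS (up to 57 uM final) was run with 24 h compound exposure of reporter cells at 37 °C. Each well was multiplexed: SteadyGlo luminescence measured ATXN2-luciferase expression after a fluorogenic Gly-Phe-AFC viability readout (25 uM final).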
D3 antag = qHTS of D3 Dopamine Receptor Antagonist: qHTS. D(3) dopamine receptor (Homo sapiens), P35462. D3R cells, DiscoveRx beta-arrestin luminescence, antagonist mode; active compounds read low. max response, negative = inhibition, %. hit rate 2.5% among 360,000. AID 652054, 2013; in the data active = max response below about -50%; inconclusive = no clear call, values can overlap the other calls
Target sequence (P35462 whole entry, looked up): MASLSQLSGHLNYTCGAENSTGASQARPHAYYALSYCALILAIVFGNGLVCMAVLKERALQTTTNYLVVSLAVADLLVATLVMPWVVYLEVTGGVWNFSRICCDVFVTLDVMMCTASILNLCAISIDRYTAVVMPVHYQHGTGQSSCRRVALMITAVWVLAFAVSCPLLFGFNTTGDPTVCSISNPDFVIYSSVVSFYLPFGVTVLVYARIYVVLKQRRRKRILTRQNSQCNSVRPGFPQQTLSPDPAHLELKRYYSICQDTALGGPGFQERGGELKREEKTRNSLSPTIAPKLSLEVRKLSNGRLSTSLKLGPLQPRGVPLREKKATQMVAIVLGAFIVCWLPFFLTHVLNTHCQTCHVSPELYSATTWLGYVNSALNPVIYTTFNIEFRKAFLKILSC
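Cells expressing the human receptor were seeded at 1500 cells/well, incubated overnight at 37 degrees C in 5% CO2, then exposed to library compounds with dopamine controls for 90 minutes at 37 degrees C before luminescent detection.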
DRD3 agonist = qHTS of D3 Dopamine Receptor Agonist: qHTS | D3R DiscoveRx beta-arrestin cells, luminescence, 90 min | max activation, % | hit rate 0.58% among 410,000; in the data active = max activation above about 30%
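Agonist-mode cell screen: cells plated at 1500/well and incubated overnight at 37 °C, then exposed to library compounds for 90 min at 37 °C. Detection reagent was added for 30–60 min at room temperature, and luminescence was read.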
a7 integrin act = qHTS for Activators of Integrin-Mediated Alleviation for Muscular Dystrophy. alpha7betagal myoblasts, beta-gal FDG fluorescence, 48 h. AID 624291, 2012. Potency, µM (doses to about 38.3 µM), most hits filed as activators. hit rate 0.064% among 350,000; also: nearly all actives have a fitted effect of over 60% in size
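Alpha7betagal+/- myoblasts (passage 13) were plated 16-24 hr, then exposed to compounds (1:260 dilution of DMSO stock) for 48 hours at 37C. After MPER lysis, β-galactosidase reporter activity was read as FDG fluorescence (ex 480/em 540) after 30 minutes.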
IL-1B inflam inh = qHTS for Inhibitors of Inflammasome Signaling: IL-1-beta AlphaLISA Primary Screen. THP-1 LPS/ATP IL-1B secretion, AlphaLISA, 16 h; active compounds read low. activity change, % at 57.5 µM. hit rate 4.7% among 360,000. AID 743279, 2014; in the data active = activity change below about -50%; inconclusive = mostly about -30% to -49%
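THP-1 cells pretreated 1 hr with compounds (up to 57.5 uM final), then stimulated with LPS (250 ng/mL final) plus ATP (1.25 mM final); secreted IL-1B measured by AlphaLISA after 16 hr, decreased signal indicating inhibition.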
Numbers stand for hits. Sampled rows, rich in hits. Any-hit rate of the full collection: about 7%. Unless noted, calls follow the shape of the dose curve; as a rule, active = well fitted curve in the direction sought with a large enough effect; inconclusive = small, poorly fitted or top-dose-only effect, or another doubt; inactive = no such curve, though single readings can be large; an effect the other way counts as inactive or inconclusive.

What do the screens show for `Cc1ccc(CC2(OCCN(C)C)CCC(C(C)(C)C)CC2)cc1` (stereo not drawn)?
ATXN2 expr inh: inconclusive; D3 antag: inactive; DRD3 agonist: inactive; a7 integrin act: inactive; IL-1B inflam inh: -99

Results for CCCCN(C)C(=O)C1CCN(C/C(C)=C/c2ccccc2)CC1 ?
S2 tox: inconclusive; ATXN2 expr inh: inactive; D3 antag: -65; DRD3 agonist: inactive; a7 integrin act: inactive; IL-1B inflam inh: inactive

What do the screens show for `CC1CCc2c(sc(NC(=O)CSc3ncn[nH]3)c2C#N)C1` (stereo not drawn)?
S2 tox: inactive; ATXN2 expr inh: 0.336µM; D3 antag: inactive; DRD3 agonist: inactive; a7 integrin act: inactive; IL-1B inflam inh: inactive

What do the screens show for `CC1C(=O)N(Cc2cn(Cc3ccco3)nn2)CCS(=O)(=O)N1Cc1ccc(-c2ccccc2Cl)cc1` (stereo not drawn)?
S2 tox: 11µM; ATXN2 expr inh: inactive; D3 antag: inactive; DRD3 agonist: inactive; IL-1B inflam inh: inconclusive

How did Cc1ccc(CN(Cc2ccco2)C(=O)COc2ccccc2C)cc1 do in these assays?
S2 tox: inactive; ATXN2 expr inh: inactive; DRD3 agonist: 35.7

How did Cc1cc(C(=O)N2CCCC(CO)(Cc3ccc(F)cc3F)C2)nn1C (stereo not drawn) do in these assays?
S2 tox: inconclusive; D3 antag: inactive; DRD3 agonist: inactive; a7 integrin act: inactive; IL-1B inflam inh: inactive

How did CN(C)c1ccc(CNCCC(Cc2ccccc2)c2ccco2)cc1 (stereo not drawn) do in these assays?
S2 tox: inconclusive; ATXN2 expr inh: inconclusive; D3 antag: inactive; DRD3 agonist: inactive; a7 integrin act: inactive; IL-1B inflam inh: -99

What do the screens show for `COC(=O)c1ccc(C2/C(=C(/O)c3ccc(OC(C)C)cc3)C(=O)C(=O)N2c2cc(C)on2)cc1` (stereo not drawn)?
S2 tox: inactive; ATXN2 expr inh: inactive; D3 antag: inconclusive; DRD3 agonist: inactive; a7 integrin act: inactive; IL-1B inflam inh: inactive

Results for O=C(NNC(=O)c1ccccc1-c1ccccc1C(=O)O)c1ccccc1 ?
S2 tox: inactive; ATXN2 expr inh: inactive; D3 antag: inactive; DRD3 agonist: inactive; a7 integrin act: inactive; IL-1B inflam inh: inactive

How did Cc1ccc(NC(=O)CSc2cn(CC(=O)N3CCCC3)c3ccccc23)cc1Cl do in these assays?
DRD3 agonist: inactive

Results for Nc1nnc(CC(=O)N/N=C/c2cc([N+](=O)[O-])cc(Br)c2O)s1 ?
S2 tox: inactive; ATXN2 expr inh: inactive; D3 antag: -109; DRD3 agonist: inactive; a7 integrin act: inactive; IL-1B inflam inh: inactive

Results for COc1ccc(-c2nnc3n2N=C(C)CS3)cc1 ?
S2 tox: inactive; ATXN2 expr inh: inactive; D3 antag: inactive; DRD3 agonist: inactive; a7 integrin act: inactive; IL-1B inflam inh: inactive

What do the screens show for `O=C(NNc1ccc(C(F)(F)F)cc1[N+](=O)[O-])c1ccc(NS(=O)(=O)c2ccc(F)cc2)cc1`?
S2 tox: inactive; ATXN2 expr inh: inactive; D3 antag: -73.0; DRD3 agonist: inactive; a7 integrin act: inactive; IL-1B inflam inh: inconclusive

How did CCCCn1c(CCCNC(=O)c2ccco2)nc2ccccc21 do in these assays?
S2 tox: inactive; ATXN2 expr inh: inactive; D3 antag: inactive; DRD3 agonist: inactive; a7 integrin act: inactive; IL-1B inflam inh: inactive

What do the screens show for `Cc1cc(C(=O)O)c(C)n1Cc1ccncc1`?
S2 tox: inactive; ATXN2 expr inh: inactive; D3 antag: inactive; DRD3 agonist: inactive; a7 integrin act: inactive; IL-1B inflam inh: inactive

Results for COc1cccc(C(=O)NC(c2ccc(Cl)cc2)c2cc(Cl)c3cccnc3c2O)c1 (stereo not drawn) ?
S2 tox: inactive; ATXN2 expr inh: inconclusive; DRD3 agonist: inactive

How did COc1cccc(-c2cccc(-c3nc(C(=O)NCc4ccc5c(c4)OCO5)cc4c3[C@H](CCO)N(S(=O)C(C)(C)C)C4)c2)c1 (stereo partly drawn) do in these assays?
S2 tox: 17.8µM; ATXN2 expr inh: inconclusive; D3 antag: inactive; DRD3 agonist: inactive; IL-1B inflam inh: inactive

Results for Cc1nc2sccn2c(=O)c1S(=O)(=O)Nc1cc(Cl)ccc1O ?
DRD3 agonist: inactive
